Each structure is given as a SMILES string. “And” between values parts separate entries of the source, which are not always exact repeats. Equal values may be shown once. Records with an inconclusive call do not appear. Unmarked numbers belong to inactive results. The source made the active and inactive calls. Calls come from the whole dose curve; as a rule, active = well fitted curve in the direction sought with a large enough effect; inconclusive = small, poorly fitted or top-dose-only effect, or another doubt; inactive = no such curve, though single readings can be large; an effect the other way counts as inactive or inconclusive.

The target in test [1] is Cytochrome P450 3A7 (Homo sapiens) (UniProt P24462). As to the kind of experiment: Cytochrome P450 family 3 subfamily A member 7 (CYP3A7) small molecule antagonists: luciferase biochemical qHTS assay (AID 1963596). Note: % is set by controls: 0 for no effect and ±100 for the full control effect; nearly all actives have a fitted effect of over 40% in size. In short, it runs like this:
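Luminescence read-out (relative luminescence units) after 20 min with detection reagent, which stops the reaction. Enzyme, proluciferin substrate and compound preincubated 10 min, RT; NADPH regeneration system then started 1 h reaction. Ketoconazole as positive control.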
In general terms: Quantitative high-throughput screening tests each substance at several concentrations.

Test [2] can be described thus: Viability qHTS for spleen associated tyrosine kinase inhibitor (SYKi) drug resistant MV4-11 cells (AID 1963824). Note: nearly all actives have a fitted effect of over 35% in size. Note: potency is the fitted concentration of half-maximal effect. In short, it runs like this: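 CellTiter-Glo luminescence, read 10 min after reagent addition, reports viability after a 72 hr compound exposure. Cells are an MV4-11 line made resistant to SYK inhibition, seeded at 500 per well onto compound-containing plates.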

Test [3] is described as follows: Cellular viability qHTS for adrenocortical cancer (ACC) cell line SW-13 (AID 1963989).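 Note: cells grown in serum-free medium with ITS supplement; % is set by controls: 0 for no effect and ±100 for the full control effect; nearly all actives have a fitted effect of over 65% in size.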 As to conditions: SW-13 ACC cells viability, CellTiter-Glo, 48 h; activity (max response): stronger effect = lower value. In short, it runs like this:
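48 h treatment, SW-13 in ITS/DMEM serum-free; doses up to 46 uM; readout CellTiter-Glo luminescence; curve fit four-parameter logistic.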

A short description of test [4]: Cellular viability qHTS for adrenocortical cancer (ACC) cell line NCI-H295R (AID 1963990).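 Note: 0% = DMSO only wells and -100% = full killing with cytotoxic reference compound; nearly all actives have a fitted effect of over 60% in size.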 The method in brief: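 Compound titrations (up to 46 uM final) are applied to NCI-H295R cultures for 48 h at 37C. Viable cell number is estimated by CellTiter-Glo signal, normalised to DMSO and doxorubicin controls.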
Test [5] can be described thus: Quantitative highthroughput screen to assess conditional lethalithy of NOMO1 cells grown in RPMI1640 with dialyzed fetal bovine serum (RPMI+ds) (AID 1963877).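 Note: series mostly up to about 46 µM; 100% = DMSO control wells and 0% = empty wells; nearly all actives have a fitted effect of over 30% in size.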 The method in brief:
(§1)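 Each medium arm—HPLM with 10% dialyzed FBS, or RPMI1640 with 5 mM glucose and 10% untreated or dialyzed FBS—was screened against an 11-point, 3-fold compound titration for 48 h at 37 °C, with CellTiter-Glo luminescence as endpoint.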

A short description of test [6]: Quantitative highthroughput screen to assess conditional lethalithy of P12 Ichikawa cells grown in Human Plasma-Like Medium with dialyzed fetal bovine serum (HPLM+ds) (AID 1963879). Note: series mostly up to about 46 µM; nearly all actives have a fitted effect of over 35% in size. As to conditions: Potency: viability. In short, it runs like this:
as §1

Test [7] in a line: Quantitative highthroughput screen to assess conditional lethalithy of P12 Ichikawa cells grown in RPMI1640 with dialyzed fetal bovine serum (RPMI+ds) (AID 1963880).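 Note: 100% = DMSO wells and 0% = empty wells on each plate; nearly all actives have a fitted effect of over 35% in size.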 The conditions noted are these: Potency: P12-Ichikawa viability. In short, it runs like this: as §1
The nature of test [8]: Quantitative highthroughput screen to assess conditional lethalithy of P12 Ichikawa cells grown in RPMI1640 with untreated serum (RPMI+s) (AID 1963881).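 Note: series mostly up to about 46 µM; 100% = DMSO wells and 0% = empty wells without cells; nearly all actives have a fitted effect of over 35% in size.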 The conditions noted are these: Potency: viability. In short, it runs like this: as §1
A short description of test [9]: Quantitative highthroughput screen to assess conditional lethalithy of SEM cells grown in Human Plasma-Like Medium with dialyzed fetal bovine serum (HPLM+ds) (AID 1963882). The method in brief:
as §1

Test [10] is described as follows: Quantitative highthroughput screen to assess conditional lethalithy of SEM cells grown in RPMI1640 with unreated serum (RPMI+s) (AID 1963883). The method in brief:
as §1

A short description of test [11]: Quantitative highthroughput screen to assess conditional lethalithy of SEM cells grown in RPMI1640 with dialyzed fetal bovine serum (RPMI+ds) (AID 1963884). The method in brief:
as §1

Sequence of Cytochrome P450 3A7 (Homo sapiens) (P24462 whole entry, looked up): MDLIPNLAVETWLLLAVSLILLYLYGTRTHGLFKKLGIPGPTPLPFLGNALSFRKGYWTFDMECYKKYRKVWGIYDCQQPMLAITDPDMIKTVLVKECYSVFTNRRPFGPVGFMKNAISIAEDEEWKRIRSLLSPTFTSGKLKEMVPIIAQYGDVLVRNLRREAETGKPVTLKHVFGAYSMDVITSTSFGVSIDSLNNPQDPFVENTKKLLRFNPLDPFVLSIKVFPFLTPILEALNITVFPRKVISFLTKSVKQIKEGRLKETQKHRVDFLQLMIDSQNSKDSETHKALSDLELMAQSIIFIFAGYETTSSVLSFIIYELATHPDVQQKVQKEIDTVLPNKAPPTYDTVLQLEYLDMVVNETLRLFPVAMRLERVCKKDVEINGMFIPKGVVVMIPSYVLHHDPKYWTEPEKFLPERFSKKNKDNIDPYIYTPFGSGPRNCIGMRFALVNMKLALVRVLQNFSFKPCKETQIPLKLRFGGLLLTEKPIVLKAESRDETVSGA

Turning to `C[C@H](N)[C@H](O)c1ccc(O)c(O)c1`, the Potency result in [1], in test [2] and in test [4] was “inactive” throughout. For the same compound, the activity (max response) in test [3] was 5.15%.
`O=c1[nH]c2ccccc2n1C1CCNCC1`: the Potency result in test [1] and in [2] was “inactive” each time. For the same compound, the activity (max response) in test [3] was 4.94%.
For `O=C(N[C@H]1N=C(c2ccccc2F)c2cccc3c2N(CC3)C1=O)c1cc2ccccc2[nH]1`, in test [1], the Potency result is “inactive”. For the same compound, in test [3], the activity (max response) was 11.2%.
Regarding `CCC(C)C(C)(COC(N)=O)COC(N)=O` (stereo not drawn), the Potency entry in test [1], in test [2] and in [4] was “inactive” in each case. Also, the activity (max response) in [3] was 2.89%.
Regarding `NP(N)(=O)NC(=O)c1ccc(F)cc1`, the Potency entry in test [1], in test [2] and in test [4] was “inactive” in each case. Also, in [3], the activity (max response) is 6.62%.
For `C[C@@H]1CN(C2CCC(C#N)(c3ccc(F)cc3)CC2)CC[C@]1(C(=O)O)c1ccccc1` (stereo partly drawn), the Potency entry in test [1], in test [2] and in test [4] was “inactive” each time.
On to `c1ccc(N2CCNCC2)cc1`, for which the Potency result in test [1], in [2] and in [4] was “inactive” each time. Moreover, the activity (max response) in test [3] is 12.6%.
Take `CCC1(c2cccc(O)c2)CCCCN(C)C1` (stereo not drawn): the Potency result in test [1], in test [2] and in test [4] was “inactive” throughout. Besides, the activity (max response) in test [3] was -10.4%.
Regarding `COc1cccc([C@@]2(O)CCCC[C@@H]2CN(C)C)c1`, the Potency result in [1], in test [2] and in test [4] was “inactive” in each case.
Take `Clc1ccccc1N1CCNCC1`: the Potency entry in test [1], in test [2] and in test [4] was “inactive” in each case. Further, the activity (max response) in test [3] was -1.85%.
`CN1C(=O)COc2c(C(=O)NC3CN4CCC3CC4)cc(Cl)cc21` (stereo not drawn): the Potency result in test [1], in [2], in test [5], in test [6], in test [7] and in test [8] was “inactive” throughout. Moreover, the Potency entry in test [9], in [10], in test [11] and in test [4] was “inactive” each time. For the same compound, the activity (max response) in [3] was 0.49% and -6.93%.
For `CCOCCOC(C)=O`, the Potency entry in [1] is “inactive”. Moreover, in [3], the activity (max response) is 7.41%.
As for `Cc1c(Cl)cccc1S(=O)(=O)Nc1nc(CC(=O)N2CCN(C)CC2)cs1`, the Potency entry in test [1] and in test [2] was “inactive” each time.
As for `CCN(CC)C(=O)c1ccc(C2=CC3(CCNCC3)Oc3cccc(O)c32)cc1`, the Potency entry in [1], in test [9], in [11] and in test [4] was “inactive” in each case.
For `CC(C)C(Br)C(=O)NC(N)=O` (stereo not drawn), the Potency result in test [1], in test [2] and in [4] was “inactive” in each case. For the same compound, the activity (max response) in [3] is -7.38%.
As to `Nc1ccncc1`, the Potency entry in [1], in test [2] and in test [4] was “inactive” throughout. Besides, the activity (max response) in [3] was 11.8%.
As to `CC(=O)N(C)c1cccc(-c2ccnc3c(C(=O)c4cccs4)cnn23)c1`, the Potency result in test [1], in test [5], in [6] and in [9] was “inactive” each time.
In the case of `CC(CC(C(N)=O)(c1ccccc1)c1ccccc1)N(C)C` (stereo not drawn), the Potency entry in test [1], in test [2] and in test [4] was “inactive” each time. Further, the activity (max response) in test [3] is 5.97%.
Take `OCCOc1ccccc1`: the Potency result in test [1], in test [2] and in [4] was “inactive” throughout. Moreover, in test [3], the activity (max response) is 8.17%.
Consider `CC(=O)Nc1cc([As](=O)(O)O)ccc1O`, for which the Potency entry in test [1], in [2] and in test [4] was “inactive” throughout. The activity (max response) in test [3] was 8.13%.
For `CN1C(=O)CN=C(c2ccccc2)c2cc([N+](=O)[O-])ccc21`, the Potency entry in test [1], in test [2] and in test [4] was “inactive” in each case. Also, in test [3], the activity (max response) was 6.26%.
For the compound `C[C@]12CC[C@H]3[C@@H](CC=C4C[C@@H](O)CC[C@@]43C)[C@@H]1CC[C@@H]2O`, the Potency entry in test [1] was “inactive”. For the same compound, the activity (max response) in test [3] is 5.93%.
`c1cc2c(c(N3CCNCC3)c1)OCCO2`: the Potency result in [1] and in test [2] was “inactive” each time. In test [3], the activity (max response) is -0.802%.
Consider `O=[N+]([O-])O[C@H]1CO[C@H]2[C@@H]1OC[C@H]2O[N+](=O)[O-]`, for which the Potency entry in test [1], in [2] and in test [4] was “inactive” each time. The activity (max response) in test [3] is 12.6%.
On to `Nc1ccccc1C(=O)OCC(O)CO` (stereo not drawn), for which the Potency result in test [1] and in test [2] was “inactive” in each case. The activity (max response) in [3] was 6.9%.
As to `COCC1(CO)C(=O)C2CCN1CC2` (stereo not drawn), the Potency result in [1] is “inactive”. Moreover, in test [3], the activity (max response) is 9.27%.
On to `CN1C(=O)[C@@H](NC(=O)c2cc3ccccc3[nH]2)N=C(c2ccccc2)c2ccccc21`, for which the Potency result in [1] and in test [4] was “inactive” each time. Besides, the Potency in test [2] is 4.22 µM (active). Also, in test [3], the activity (max response) is -6.85%.
Regarding `C=C1CC[C@@]2(O)[C@H]3Cc4ccc(O)c5c4[C@@]2(CCN3CC2CC2)[C@H]1O5`, the Potency entry in test [1] and in [2] was “inactive” throughout. For the same compound, the activity (max response) in test [3] is 2.67%.
Take `CC(C)N(CCC(C(N)=O)(c1ccccc1)c1ccccn1)C(C)C` (stereo not drawn): the Potency entry in [1], in [2] and in test [4] was “inactive” throughout. Also, in [3], the activity (max response) is 4.36%.
Consider `CCCCCCC(=O)CCCCCC/C=C/C[C@@H](O)[C@H](O)[C@@](N)(CO)C(=O)O`, for which the Potency result in test [1], in test [2] and in test [4] was “inactive” throughout. In addition, the activity (max response) in test [3] is -4.81%.
As for `[N-]=[N+]=CC(=O)OC[C@H](N)C(=O)O`, the Potency entry in test [1], in test [2] and in test [4] was “inactive” throughout. Besides, in test [3], the activity (max response) is -8.61%.
Consider `O=C1c2ccccc2C(=O)c2ccccc21`, for which the Potency entry in test [1], in test [2] and in test [4] was “inactive” each time. In addition, the activity (max response) in [3] is 3.51%.
Regarding `CC1=C(C(=O)O)N2C(=O)[C@@H](N)[C@H]2SC1`, in test [1], the Potency result is “inactive”. Further, the activity (max response) in test [3] was 6.68%.
Regarding `CC(=O)NC1CCSC1=O` (stereo not drawn), the Potency entry in test [1], in [2] and in [4] was “inactive” in each case.
For `O=C(O)Cc1ccccc1`, the Potency entry in test [1], in [2] and in test [4] was “inactive” throughout. For the same compound, in test [3], the activity (max response) was -6.54%.

These data come from PubChem BioAssay (NCATS).
